In the assay the test system is Drosophila S2 cl14 SmoIP sensor cells. Nature of the assay: normalized SmoIP GFP fluorescence (untreated unstimulated = 0%, untreated Hh-stimulated = 100%); higher = more Smo activation sensor fluorescence. The following applies: compound concentration: 2 uM, 24 h.
Setting [1] is: stimulation: Hh conditioned medium (+Hh).
Setting [2] is: stimulation: mock conditioned medium (-Hh).

SMILES strings stand for the structures. Counter-ions that a name gives are not always drawn.
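Further: flow cytometry read-out as median GFP intensity of gated cells, compounds added 30 min before Hh-conditioned or mock medium, mock-treated cells serving as unstimulated baseline.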

On to `C[N+]1(C)CCC(=C(c2ccccc2)c2ccccc2)CC1` [diphemanil-methylsulfate], for which the “normalized SmoIP GFP fluorescence” value runs as follows: under setting [1], 110%; under setting [2], -3.62%.

Take `O=C(O)c1ccc(N2C(=O)/C(=C\c3ccc(-c4ccc([N+](=O)[O-])cc4)o3)C=C2c2ccccc2)cc1` [4e1rcat]: the “normalized SmoIP GFP fluorescence” value was 105% under setting [1] and -0.265% under setting [2].

For `O=C1CN2Cc3c(ccc(Cl)c3Cl)N=C2N1` [anagrelide-hydrochloride], the “normalized SmoIP GFP fluorescence” value under setting [1] was 108% and the “normalized SmoIP GFP fluorescence” value under setting [2] was -2.31%.

`O=C1[C@H](Cc2ccc(O)cc2)N2C(=O)CCN(C(=O)NCc3ccccc3)[C@H]2CN1Cc1cccc2ccccc12`: the “normalized SmoIP GFP fluorescence” value was 125% under setting [1] and -2.82% under setting [2].

On to `CN(C)Cc1c(C(=O)NCCOc2ccc(C(=O)NO)cc2)oc2ccccc12`, for which the “normalized SmoIP GFP fluorescence” value is, setting by setting: under setting [1], 211%; under setting [2], 35.2%.

For the compound `O=C(Nc1cccc2cccnc12)c1ccc(N2C(=O)[C@@H]3[C@H](C2=O)[C@@H]2C=C[C@H]3C2)cc1` [iwr-1-endo], the “normalized SmoIP GFP fluorescence” value runs as follows: under setting [1], 114%; under setting [2], -4.92%.

Take `OCCOCCN1CCN(C2=Nc3ccccc3Sc3ccccc32)CC1` [Quetiapine-fumarate(Seroquel)]: the “normalized SmoIP GFP fluorescence” value under setting [1] worked out at 106% and the “normalized SmoIP GFP fluorescence” value under setting [2] was -9.58%.

In the case of `CC(C)(O)CC(=O)NCCn1ccc2ncnc(Nc3ccc(Oc4cccc(C(F)(F)F)c4)c(Cl)c3)c21`, the “normalized SmoIP GFP fluorescence” value stood at 116% under setting [1] and 3.66% under setting [2].

Regarding `O=C1CCc2cc(OCCCCc3nnnn3C3CCCCC3)ccc2N1` [Cilostazol], the “normalized SmoIP GFP fluorescence” value under setting [1] was 116% and the “normalized SmoIP GFP fluorescence” value under setting [2] was 2.11%.

Turning to `C[C@@H]1COC(Nc2ccc3ncnc(Nc4ccc(OCc5nccs5)c(Cl)c4)c3c2)=N1`, the “normalized SmoIP GFP fluorescence” value runs as follows: under setting [1], 108%; under setting [2], -17.2%.

As to `COC1=C2C[C@@H](C)C[C@H](OC)[C@H](O)[C@@H](C)/C=C(\C)[C@H](OC(N)=O)[C@@H](OC)/C=C\C=C(/C)C(=O)NC(=CC1=O)C2=O` [geldanamycin], the “normalized SmoIP GFP fluorescence” value runs as follows: under setting [1], 209%; under setting [2], 46.6%.

With `Cc1cc(F)c(Nc2ncnc3cc(OCc4ccccc4)ccc23)cc1O`, the “normalized SmoIP GFP fluorescence” value was 104% under setting [1] and -3.39% under setting [2].

With `CN(C)Cc1cccc(N/C(=C2\C(=O)Nc3cc(C(N)=O)ccc32)c2ccccc2)c1`, the “normalized SmoIP GFP fluorescence” value is 103% under setting [1] and -1.88% under setting [2].

Turning to `CCCCCCCCCCCC1=C(O)C(=O)C=C(O)C1=O` [embelin], the “normalized SmoIP GFP fluorescence” value is, setting by setting: under setting [1], 108%; under setting [2], -2.08%.

For `CN1C2CCCC1CC(NC(=O)c1nn(C)c3ccccc13)C2` (configuration not stated) [Granisetron-Hydrochloride], the “normalized SmoIP GFP fluorescence” value came to 103% under setting [1] and 3.72% under setting [2].

For the compound `C[C@@H](NCCc1ccc(O)cc1)[C@@H](O)c1ccc(O)cc1` [Ritodrine-hydrochloride-Yutopar], the “normalized SmoIP GFP fluorescence” value under setting [1] stood at 144% and the “normalized SmoIP GFP fluorescence” value under setting [2] was -5.98%.

In the case of `COc1cc(NC(=O)c2ccccn2)ccc1Cl`, the “normalized SmoIP GFP fluorescence” value under setting [1] stood at 105% and the “normalized SmoIP GFP fluorescence” value under setting [2] is -1.74%.

Consider `CNC(=O)CN1CCC(Oc2cc3c(Nc4cccc(Cl)c4F)ncnc3cc2OC)CC1`, for which the “normalized SmoIP GFP fluorescence” value by setting is: under setting [1], 112%; under setting [2], -3.72%.

As to `Nc1cc(C(F)(F)F)c(-c2cc(N3CCOCC3)nc(N3CCOCC3)n2)cn1`, the “normalized SmoIP GFP fluorescence” value runs as follows: under setting [1], 68%; under setting [2], -8.9%.

As to `Cc1cc(OCc2nnc(SC3CCCC3)n2-c2cccnc2)ccc1-c1ccc(S(C)(=O)=O)cc1`, the “normalized SmoIP GFP fluorescence” value under setting [1] was 96.7% and the “normalized SmoIP GFP fluorescence” value under setting [2] was 13.7%.

For the compound `O=C(COc1ccc(Cl)cc1)NC1CCC(NC(=O)COc2ccc(Cl)cc2)CC1` (stereo not drawn) [isrib-trans-isomer], the “normalized SmoIP GFP fluorescence” value amounted to 109% under setting [1] and 7.06% under setting [2].

For `CO[C@H]1/C=C\C=C(/C)C(=O)NC2=CC(=O)C(NCCN(C)C)=C(C[C@@H](C)C[C@H](OC)[C@H](O)[C@@H](C)/C=C(\C)[C@@H]1OC(N)=O)C2=O` [17-DMAG,Hydrochloride-Salt], the “normalized SmoIP GFP fluorescence” value under setting [1] stood at 219% and the “normalized SmoIP GFP fluorescence” value under setting [2] is 44.8%.

With `Cc1c(Cn2c(C)nc3c(C(=O)O)cc(N4CCOCC4)cc32)cccc1C(F)(F)F`, the “normalized SmoIP GFP fluorescence” value by setting is: under setting [1], 108%; under setting [2], 0.966%.

`Cc1cnc(-c2cnc(NCCNc3ccc(C#N)cn3)nc2-c2ccc(Cl)cc2Cl)[nH]1`: the “normalized SmoIP GFP fluorescence” value by setting is: under setting [1], 118%; under setting [2], -0.151%.

For the compound `C[C@@]1(c2cc(-c3cncnc3)c(F)cc2F)CCSC(N)=N1`, the “normalized SmoIP GFP fluorescence” value stood at 97% under setting [1] and 10.2% under setting [2].

On to `CN(C)[C@@H](CCOc1cccc2ccccc12)c1ccccc1` [Dapoxetine-hydrochloride(Priligy)], for which the “normalized SmoIP GFP fluorescence” value is, setting by setting: under setting [1], 115%; under setting [2], -13.2%.

Consider `O=C(NCCCNc1nc(Nc2cccc(NC(=O)N3CCCC3)c2)ncc1I)c1cccs1`, for which the “normalized SmoIP GFP fluorescence” value runs as follows: under setting [1], 257%; under setting [2], 78.4%.

As for `CC(=O)Oc1cc2c(s1)CCN(C(C(=O)C1CC1)c1ccccc1F)C2` (configuration not stated) [Prasugrel], the “normalized SmoIP GFP fluorescence” value is 107% under setting [1] and -2.42% under setting [2].

In the case of `CNCC[C@@H](Oc1ccccc1C)c1ccccc1` [atomoxetine-hydrochloride], the “normalized SmoIP GFP fluorescence” value under setting [1] is 104% and the “normalized SmoIP GFP fluorescence” value under setting [2] was -0.264%.

Take `Cc1ccc(NCCCc2ccccc2)c(N)c1`: the “normalized SmoIP GFP fluorescence” value reads like this: under setting [1], 224%; under setting [2], 40.1%.

In the case of `O=C(O)c1cc2cccc([N+](=O)[O-])c2[nH]1`, the “normalized SmoIP GFP fluorescence” value was 136% under setting [1] and 24.3% under setting [2].

Take `CC1CCc2cc(F)cc3c(=O)c(C(=O)O)cn1c23` (configuration not stated) [flumequine]: the “normalized SmoIP GFP fluorescence” value runs as follows: under setting [1], 106%; under setting [2], -3.79%.

In the case of `CC(C)C[C@@H](C=O)NC(=O)[C@H](CC(C)C)NC(=O)[C@H](CC(C)C)NC(=O)OCc1ccccc1`, the “normalized SmoIP GFP fluorescence” value turned out to be 112% under setting [1] and 11.3% under setting [2].

As for `C[C@@H]1CN(CC(=O)Nc2ccc3c(c2)Cc2cccc(-c4cc(=O)cc(N5CCOCC5)o4)c2S3)C[C@H](C)O1`, the “normalized SmoIP GFP fluorescence” value stood at 147% under setting [1] and 5.98% under setting [2].

With `O=C(Cc1ccc(-c2ccc(OCCN3CCOCC3)cc2)cn1)NCc1ccccc1`, the “normalized SmoIP GFP fluorescence” value under setting [1] is 108% and the “normalized SmoIP GFP fluorescence” value under setting [2] was found to be 23.9%.

Regarding `N[C@H]1C[C@@H]1c1ccc(-c2cccc(O)c2)cc1`, the “normalized SmoIP GFP fluorescence” value under setting [1] is 102% and the “normalized SmoIP GFP fluorescence” value under setting [2] was -4.81%.

(Values after the supplement of paper PMC5662767.)
